INHIBITION data for 56 molecules are collected here from ChEMBL document CHEMBL4513216, “Probing the Open Global Health Chemical Diversity Library for Multistage-Active Starting Points for Next-Generation Antimalarials” (ACS Infect Dis, 2020).

Screen size: about 65,000 compounds; about 2,100 (3.2%) showed an effect of 50% or more. The median lay at about -52%. The list comes from a sample in which strong results are over-represented; it also holds similar structures and randomly drawn compounds.

For the experiment, the system named is Plasmodium falciparum. Put plainly: Screen against P. falciparum Asexual Blood Stage (ABS), at 5uM. Type of experiment: functional, Dd2. To be noted: tested at 5 uM.
Take `O=C(NCC(O)c1ccc(Cl)c(F)c1)NC1CC=CC1` (stereo unspecified): the INHIBITION amounted to -14.7%. The value for `CCc1ccccc1OCCN1C[C@@H](NS(C)(=O)=O)[C@H](C(C)C)C1` was 45.2%; that for `CCC1=N[C@@]2(CC[C@@H]3CN(Cc4ccc(F)cc4)C[C@@H]32)C(=O)N1C` was 40.2%; that for `COc1ccccc1OCCNCc1c(C(C)C)nn(C)c1N(C)C` was 60.1%.

As for `CC(CN1CCC(c2ccccc2)CC1)n1cnc2ccccc21` (stereo unspecified), the INHIBITION is 3.15%. For `c1cc(-c2nc(C3CCN(Cc4ccsc4)CC3)no2)ccn1` the value was -4.11%; for `Cc1ccc(C(CNCc2ccc(C#N)cc2)N2CCOCC2)s1` (stereo unspecified), 52.3%. The value for `Cc1ccc(CN2CCC3(CCCN(Cc4ccc(F)c(F)c4)C3)C2)o1` (stereo unspecified) was 28.1%; that for `CN(C)CCN1CCN(Cc2cccc(C#N)c2)Cc2cccnc21` was 65.1%; that for `CC(NCc1cccs1)c1ccc(OCc2nccn2C)cc1` (stereo unspecified) was -50.1%. For `CC(=O)N1CCN(CCNS(=O)(=O)c2cc(F)cc(F)c2)CC1`, the INHIBITION is -113%. The value for `O=C(NC1CCCN(c2ccccc2Cl)C1)c1c[nH]nn1` (stereo unspecified) was -144%; that for `COCC(=O)N1CCCC1c1ccc(C(=O)NCCN2CCCCC2)s1` (stereo unspecified) was -139%; that for `CC(C)(C)c1cn(C2CCN(C3CCSC3)CC2)nn1` (stereo unspecified) was -103%. For `CN(CC1CCCO1)c1nc(-c2cccnc2)nc2c1CCNCC2` (stereo unspecified) the value was -40%; for `O=C(Nc1ccccn1)NC1CCN(c2ccccc2OC(F)F)C1` (stereo unspecified), 8.94%; for `COc1ccccc1CCN1CCCC(CN(C)Cc2cc(C)n[nH]2)C1` (stereo unspecified), 55.5%.

As for `CC(C)(C)c1cc(NC(=O)CN2CCCC2Cn2cccn2)on1` (stereo unspecified), the INHIBITION is -91.6%. For `CN(C)C1CC2(CCN(C(=O)C3(C#N)CC3)CC2)c2ccccc21` (stereo unspecified) the value was -28.5%; for `NC(=O)CCNCc1c(Cl)cccc1N1CCCC1`, 66.4%. The value for `COc1ccccc1CN1C[C@@H]2COC[C@]2(COc2cccnc2)C1` was 52.9%. Consider `CC(C)Oc1ccccc1OCCN1C(=O)CCNC1=O`, for which the INHIBITION was -16.4%. The value for `CCC(=O)N(CCC(=O)O)Cc1ccc(F)c(F)c1` was -62.6%; that for `CC1(C)CN(CCC(=O)NCc2cccc(Cl)c2)CC[C@]1(C)O` was 53.1%; that for `CN(C)CC1(O)CCCN(c2nc(-c3ccccc3)no2)CC1` (stereo unspecified) was -61.2%.

Turning to `COCCN(C)Cc1nc(-c2cccc(F)c2F)oc1C`, the INHIBITION was -36.7%. The value for `COc1cccc(-c2n[nH]cc2CNCC2CCS(=O)(=O)C2)c1` (stereo unspecified) was -48.5%; that for `NC(=O)c1ccc(CN2C(=O)C3(CCNCC3)Nc3ccccc32)cc1` was -3.53%. For the molecule `CC(C)(C)c1nc(CNc2ccccc2SCCC(N)=O)cs1`, the INHIBITION was -98.5%. For `Cc1ccc(OCC(O)CN2CCC(Cn3cc(C)cn3)CC2)cc1` (stereo unspecified), the INHIBITION came to -93.6%. The value for `O=C1CC2(CCCNC2)C(=O)N1Cc1cccc(F)c1` (stereo unspecified) was -47.2%. Turning to `CC(=O)NCCC(=O)NCC1(c2c(F)cccc2F)CCCC1`, the INHIBITION is -77.3%.

On to `CCN1CCC(CNCc2c[nH]nc2C(C)(C)C)C1` (stereo unspecified), for which the INHIBITION was -143%. `CCN(CC)C(=O)CCc1nc(-c2cnn3c(C)cc(C)nc23)no1`: the INHIBITION is recorded as -59.8%. The value for `Cc1cccc(N2CCOCC3(C2)CN(c2ccccc2)C(=O)CO3)n1` (stereo unspecified) was -58.1%. For `c1ccc(CN2CCC3(COCc4cnc(NCC5CC5)nc43)C2)cc1` (stereo unspecified) the value was 50.2%. For `CN1CCN(C(=O)c2nc3c(o2)CN(C(=O)c2cccnc2)C3)CC1` the value was -0.0268%; for `COc1cc(C(C)=O)ccc1OCCNCc1ccco1`, 1.68%; for `CCN1CCN(c2ccc(F)cc2C(C)NCc2nc(C)no2)CC1` (stereo unspecified), 7.98%. As for `Cc1nc(N2CCC3(CCOC3)C2)c2cc[nH]c2n1` (stereo unspecified), the INHIBITION is -21.2%. The value for `CC(=O)c1c(C)nn(CC(=O)N2CCCC2c2ccc(C(N)=O)s2)c1C` (stereo unspecified) was -149%; that for `Cc1cccc(-n2ncc3c2CCCC3NCC(C)(C)CO)c1C` (stereo unspecified) was -58.1%; that for `COCCN1C[C@H]2[C@@H](C1)N(Cc1ccc(C)o1)CC[C@H]2OC` was -41.6%. The value for `CN(CC1CC1)c1ccc2ccc(C(=O)NC3CCCCC3)cn12` was 54.6%; that for `CN(C)C(=O)CN1CCCC2(CCN(c3ccsc3)C2=O)C1` (stereo unspecified) was -78.3%. For `Cn1ncc2c1NC(=O)CC2c1ccccc1Br` (stereo unspecified) the value was -46.4%; for `COc1cc(CNCc2ccnc(N3CCCCC3)c2)cc(OC)c1`, 61.4%; for `CCc1nc2c(s1)C(N(C)C(=O)c1csnn1)CCC2` (stereo unspecified), -32.3%. On to `c1cc(N2CCSCC2)ccc1CNc1cncc2nnnn12`, for which the INHIBITION was -119%. For `CN(C)C1CCN(c2cc(-c3ccccc3)nc3ccnn23)C1` (stereo unspecified) the value was 51.3%; for `Cc1nccn1[C@@H]1CC[C@@H](N(C)S(=O)(=O)c2cccc(F)c2)[C@H]1O`, -107%. The value for `OC1CCN(CCCNc2ncccn2)CC1` was -61.1%; that for `CCn1cc(-c2cc(-c3cc(CC(=O)O)cs3)nc(N)c2C#N)c(C)n1` was -125%; that for `COc1ccccc1NC(=O)CC(C)NCc1scnc1C` (stereo unspecified) was -27.4%.

`COc1ccc(-c2cccc(-c3ccn(CCCN(C)C)n3)c2)nn1`: the INHIBITION is on record as -18.6%.

Take `Clc1ccc(N2CCN(CCCN3CCCCC3)CC2)nc1`: the INHIBITION amounted to 69.2%.
